Measurements taken from PubChem BioAssay (Tox21).
Records with an inconclusive call do not appear. Entries that show only a call come without a potency. Where a structure was tested more than once in an assay, its records may differ in their call. Active and inactive are the calls of the source. Unless noted, the call rests on the fitted dose curve; in most records, active means well fitted curve in the direction sought with a large enough effect in the repeat runs; inconclusive means weak or mixed curves; inactive means no such curve, though single readings can be large; an effect the other way counts as inactive or inconclusive.

Legend:
[1] = qHTS assay to identify aromatase inhibitors - cell viability counter screen (AID 743084);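 further: cells stimulated with testosterone during compound exposure; nearly all actives have a fitted effect of over 55% in size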
[2] = qHTS assay to identify small molecule that activate the aryl hydrocarbon receptor (AhR) signaling pathway - cell viability counter screen (AID 743086);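 further: HepG2 liver cells carrying the AhR DRE luciferase reporter; series mostly up to about 70 µM; nearly all actives have a fitted effect of over 45% in size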
Method in brief: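 HepG2-AhR-luc (HG2L7.5c1) cells, 4000/well, were preincubated 5 h at 37C, exposed to compound in qHTS format for 24 hr at 37C, then given CellTiter-Fluor for 30 min; viability was read as fluorescence in the reporter wells.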

[3] = biological target: Peroxisome proliferator-activated receptor gamma (Homo sapiens) (UniProt P37231); test: qHTS assay to identify small molecule agonists of the peroxisome proliferator-activated receptor gamma (PPARg) signaling pathway (AID 743094; active means well fitted activation curve with a large enough effect in the signal ratio in the repeat runs, not every such curve was filed as active; the % refers to the signal ratio; further: potency means the concentration at half of the fitted maximal effect)
Method in brief: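 Reporter activation was scored by fluorescence of cleaved LiveBLAzer B/G substrate (1 h, room temperature) in PPARg-bla HEK293H cells previously treated 17 h at 37C with DMSO-dissolved compounds.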

[4] = biological target: Peroxisome proliferator-activated receptor gamma (Homo sapiens) (UniProt P37231); test: qHTS assay to identify small molecule antagonists of the peroxisome proliferator-activated receptor gamma (PPARg) signaling pathway (AID 743191; calls by dose curve; further: series mostly up to about 63 µM; nearly all actives have a fitted effect of over 30% in size)
Method in brief: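 GeneBLAzer PPARg UAS-bla HEK293H cells carrying a UAS-driven beta-lactamase reporter were plated at 3000 cells/well, preincubated 5 h at 37C, then given compound for 17 h at 37C; LiveBLAzer B/G FRET substrate was read after 1 h at room temperature.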

[5] = qHTS assay to identify small molecule antagonists of the peroxisome proliferator-activated receptor gamma (PPARg) signaling pathway - cell viability counter screen (AID 743194); further: nearly all actives have a fitted effect of over 55% in size
Method in brief: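 PPARg-UAS-bla HEK293H cells were plated, rested 5 h at 37 C, then treated with compounds plus rosiglitazone (50 nM final) for 17 h at 37 C; viability was then read by CellTiter-Glo luminescence after 30 min at room temperature.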

[6] = qHTS assay for small molecule agonists of the antioxidant response element (ARE) signaling pathway (AID 743202; active means well fitted activation curve with a large enough effect in the signal ratio in the repeat runs, not every such curve was filed as active; the % refers to the signal ratio; further: potency means the concentration at half of the fitted maximal effect)
Method in brief: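 Following a 16 h, 37 C exposure of reporter HepG2 cells (ARE-driven beta-lactamase, 2,000 cells/well) to compounds, FRET substrate was applied for 2 h at room temperature and fluorescence intensity recorded.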

[7] = qHTS assay for small molecule activators of the heat shock response signaling pathway - cell viability counter screen (AID 743209); further: nearly all actives have a fitted effect of over 50% in size
Method in brief: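 Viability of HSE-bla HeLa cells is measured with CellTiter-Glo in the wells already used for the reporter read. Compound exposure lasts 5 h at 37 C, and luminescence is read after 30 min at room temperature.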

[8] = qHTS assay to identify small molecule agonists of the peroxisome proliferator-activated receptor delta (PPARd) signaling pathway - cell viability counter screen (AID 743211); further: nearly all actives have a fitted effect of over 55% in size
Method in brief: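 In the same wells used for beta-lactamase reporter measurement, cytotoxicity is scored by CellTiter-Glo. HEK293H PPARd-bla cells receive compound for 17 h at 37C following a 5 h settling period.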

[9] = biological target: Peroxisome proliferator-activated receptor delta (Homo sapiens) (UniProt Q03181); test: qHTS assay to identify small molecule agonists of the peroxisome proliferator-activated receptor delta (PPARd) signaling pathway (AID 743212; calls by dose curve)
Method in brief: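 Beta-lactamase reporter read by fluorescence (LiveBLAzer B/G FRET, 2 h, room temperature). Test agents, in DMSO, incubated at 37 C with PPARd-bla HEK293H cells.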

[10] = qHTS assay to identify small molecule antagonists of the peroxisome proliferator-activated receptor delta (PPARd) signaling pathway - cell viability counter screen (AID 743213); further: nearly all actives have a fitted effect of over 50% in size
Method in brief: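 In this counter screen, HEK293H cells carrying a UAS-beta-lactamase reporter are co-treated with test compounds and 300 nM L165041 (final) for 17 h at 37 C; cell viability is quantified by CellTiter-Glo luminescence.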

[11] = biological target: Peroxisome proliferator-activated receptor delta (Homo sapiens) (UniProt Q03181); test: qHTS assay to identify small molecule antagonists of the peroxisome proliferator-activated receptor delta (PPARd) signaling pathway (AID 743215; active means well fitted inhibition curve with a large enough effect in the signal ratio in the repeat runs, not every such curve was filed as active; the % refers to the signal ratio;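 further: cells stimulated with agonist L165041 at 300 nM final during compound exposure; series mostly up to about 62 µM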)
Method in brief: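 Plated HEK293H PPARd-bla cells rested 5 h at 37 C and 5% CO2. Compound, then agonist L165041 at 300 nM final, was added; 17 h at 37 C followed. Substrate loading, 2 h room temperature, fluorescence measured.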

[12] = biological target: Bile acid receptor (Homo sapiens) (UniProt Q96RI1); test: qHTS assay to identify small molecule antagonists of the farnesoid-X-receptor (FXR) signaling pathway (AID 743217; active means well fitted inhibition curve with a large enough effect in the signal ratio in the repeat runs, not every such curve was filed as active; the % refers to the signal ratio)
Method in brief: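 Screen of the Tox21 10K library in quantitative HTS format using FXR-UAS-bla HEK 293T reporter cells. Agonist chenodeoxycholic acid, 50 uM final, added with compounds; 16 h incubation at 37 °C; beta-lactamase FRET fluorescence measured.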

[13] = qHTS assay to identify small molecule agonists of the farnesoid-X-receptor (FXR) signaling pathway - cell viability counter screen (AID 743218); further: nearly all actives have a fitted effect of over 45% in size
Method in brief: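 Viability of FXR-bla HEK 293T cells is measured by ATP-based CellTiter-Glo luminescence following 16 h compound treatment at 37 C and a prior 2 h room-temperature beta-lactamase substrate step.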

[14] = biological target: Bile acid receptor (Homo sapiens) (UniProt Q96RI1); test: qHTS assay to identify small molecule agonists of the farnesoid-X-receptor (FXR) signaling pathway (AID 743220; active means well fitted activation curve with a large enough effect in the signal ratio in the repeat runs, not every such curve was filed as active; the % refers to the signal ratio)
Method in brief: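 FXR-UAS-bla HEK 293T cells carrying a UAS-driven beta-lactamase reporter were plated for 5 h at 37C/5% CO2, then exposed to DMSO-dissolved Tox21 10K compounds for 16 h at 37C. A LiveBLAzer B/G FRET substrate was loaded for 2 h at room temperature before fluorescence reading.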

[15] = qHTS assay to identify small molecule antagonists of the farnesoid-X-receptor (FXR) signaling pathway - cell viability counter screen (AID 743221; active means well fitted cell-killing curve with a large enough effect in the repeat runs, not every such curve was filed as active; further: nearly all actives have a fitted effect of over 50% in size)
Method in brief: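 Here viability was scored by luminescence after CellTiter-Glo addition to wells already read for beta-lactamase. Prior treatment: compound plus CDCA (50 uM final), 16 h, 37 C, HEK 293T FXR-bla cells.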

[16] = biological target: Vitamin D3 receptor (Homo sapiens) (UniProt P11473); test: qHTS assay to identify small molecule agonists of the vitamin D receptor (VDR) signaling pathway (AID 743222; calls by dose curve)
Method in brief: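 Fluorescence from cleaved LiveBLAzer B/G FRET substrate served as readout. VDR-bla cells had been treated 16 h at 37C with test compounds in DMSO, following a 4 h settling period, and substrate was loaded for 2 h at RT.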

[17] = biological target: Vitamin D3 receptor (Homo sapiens) (UniProt P11473); test: qHTS assay to identify small molecule antagonists of the vitamin D receptor (VDR) signaling pathway (AID 743223; active means well fitted inhibition curve with a large enough effect in the signal ratio in the repeat runs, not every such curve was filed as active; the % refers to the signal ratio)
Method in brief: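 Inhibition of agonist-driven VDR signalling is scored in VDR-bla cells: 3 nM final 1alpha,25-dihydroxyvitamin D3 plus compound, 16 h at 37C, then beta-lactamase detection by FRET substrate fluorescence after 2 h.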

[18] = qHTS assay for small molecule agonists of the antioxidant response element (ARE) signaling pathway - cell viability counter screen (AID 743203; calls by dose curve; further: nearly all actives have a fitted effect of over 55% in size)
Method in brief: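 Viability counter screen: stably transfected ARE-bla HepG2 line, 16 hrs compound exposure at 37C/5% CO2, ATP-based CellTiter-Glo luminescence measured in the reporter wells.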

[19] = qHTS assay for small molecule activators of the heat shock response signaling pathway (AID 743210; active means well fitted activation curve with a large enough effect in the signal ratio in the repeat runs, with a control signal flat, not every such curve was filed as active; the % refers to the signal ratio; further: series mostly up to about 63 µM)
Method in brief: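 Heat shock element–beta-lactamase HeLa reporter cells; qHTS with compounds for 5 h at 37 C; detection by FRET substrate fluorescence after 2.5 h at RT.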

[20] = biological target: Aryl hydrocarbon receptor (Homo sapiens) (UniProt P35869); test: qHTS assay to identify small molecule that activate the aryl hydrocarbon receptor (AhR) signaling pathway (AID 743085);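 further: HG2L7.5c1 human HepG2 liver cells with stably integrated DRE-driven firefly reporter; series mostly up to about 70 µM; nearly all actives have a fitted effect of over 15% in size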
Method in brief: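 Stably transfected human liver carcinoma cells (HG2L7.5c1; 20 DRE-firefly luciferase) were incubated 5 h, dosed, and kept 24 h at 37C. Agonism was scored from increased luciferase luminescence.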

Sequence of Peroxisome proliferator-activated receptor delta (Homo sapiens) (Q03181 whole entry, looked up): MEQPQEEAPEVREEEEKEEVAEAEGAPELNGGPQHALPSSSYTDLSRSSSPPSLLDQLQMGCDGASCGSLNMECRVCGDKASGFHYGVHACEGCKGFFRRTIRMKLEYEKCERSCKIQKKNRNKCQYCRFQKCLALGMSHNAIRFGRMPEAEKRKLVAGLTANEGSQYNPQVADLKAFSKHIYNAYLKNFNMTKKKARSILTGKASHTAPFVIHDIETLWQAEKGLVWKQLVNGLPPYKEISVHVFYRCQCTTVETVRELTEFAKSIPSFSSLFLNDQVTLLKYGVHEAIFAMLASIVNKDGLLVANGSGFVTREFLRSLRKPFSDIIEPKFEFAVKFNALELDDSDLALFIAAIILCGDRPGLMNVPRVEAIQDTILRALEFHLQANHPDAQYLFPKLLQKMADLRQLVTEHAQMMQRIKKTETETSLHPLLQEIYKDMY
Sequence of Bile acid receptor (Homo sapiens) (Q96RI1 whole entry, looked up): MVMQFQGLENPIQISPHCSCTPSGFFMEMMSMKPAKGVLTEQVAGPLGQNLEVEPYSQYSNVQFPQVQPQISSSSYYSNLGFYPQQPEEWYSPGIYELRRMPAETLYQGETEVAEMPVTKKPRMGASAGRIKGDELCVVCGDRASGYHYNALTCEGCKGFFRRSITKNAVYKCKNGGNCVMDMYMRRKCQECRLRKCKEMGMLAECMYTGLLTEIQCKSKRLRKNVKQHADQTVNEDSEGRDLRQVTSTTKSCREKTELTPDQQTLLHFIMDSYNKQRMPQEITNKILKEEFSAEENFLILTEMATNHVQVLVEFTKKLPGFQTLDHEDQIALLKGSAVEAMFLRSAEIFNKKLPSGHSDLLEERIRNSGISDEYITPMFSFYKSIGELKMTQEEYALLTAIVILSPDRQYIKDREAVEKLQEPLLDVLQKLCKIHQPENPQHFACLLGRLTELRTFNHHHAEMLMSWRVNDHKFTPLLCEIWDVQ
Sequence of Vitamin D3 receptor (Homo sapiens) (P11473 whole entry, looked up): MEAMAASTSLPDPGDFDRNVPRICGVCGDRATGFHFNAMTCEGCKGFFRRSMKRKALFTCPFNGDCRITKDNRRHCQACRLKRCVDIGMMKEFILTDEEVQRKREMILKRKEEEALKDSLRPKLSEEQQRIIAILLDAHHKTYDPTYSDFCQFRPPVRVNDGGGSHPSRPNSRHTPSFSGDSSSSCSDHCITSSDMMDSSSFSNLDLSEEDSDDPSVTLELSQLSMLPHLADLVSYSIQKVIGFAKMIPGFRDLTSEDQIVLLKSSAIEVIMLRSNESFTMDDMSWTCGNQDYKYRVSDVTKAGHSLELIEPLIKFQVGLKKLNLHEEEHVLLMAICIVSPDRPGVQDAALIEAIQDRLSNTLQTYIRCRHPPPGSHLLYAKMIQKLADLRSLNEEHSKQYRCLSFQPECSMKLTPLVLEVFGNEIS
Sequence of Peroxisome proliferator-activated receptor gamma (Homo sapiens) (P37231 whole entry, looked up): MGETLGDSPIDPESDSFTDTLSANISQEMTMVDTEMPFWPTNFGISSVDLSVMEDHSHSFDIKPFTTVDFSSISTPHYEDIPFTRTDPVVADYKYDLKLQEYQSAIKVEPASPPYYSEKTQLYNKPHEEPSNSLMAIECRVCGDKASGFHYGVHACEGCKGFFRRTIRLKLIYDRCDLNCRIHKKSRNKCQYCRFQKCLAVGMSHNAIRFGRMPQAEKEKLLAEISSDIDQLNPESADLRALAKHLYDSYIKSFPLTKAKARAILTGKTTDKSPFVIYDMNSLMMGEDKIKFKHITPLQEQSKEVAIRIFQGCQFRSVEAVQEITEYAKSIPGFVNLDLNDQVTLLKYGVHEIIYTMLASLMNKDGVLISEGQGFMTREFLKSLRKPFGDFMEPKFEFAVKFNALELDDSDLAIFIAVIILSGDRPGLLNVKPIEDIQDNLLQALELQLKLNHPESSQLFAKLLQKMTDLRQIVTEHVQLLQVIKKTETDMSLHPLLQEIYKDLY
Sequence of Aryl hydrocarbon receptor (Homo sapiens) (P35869 whole entry, looked up): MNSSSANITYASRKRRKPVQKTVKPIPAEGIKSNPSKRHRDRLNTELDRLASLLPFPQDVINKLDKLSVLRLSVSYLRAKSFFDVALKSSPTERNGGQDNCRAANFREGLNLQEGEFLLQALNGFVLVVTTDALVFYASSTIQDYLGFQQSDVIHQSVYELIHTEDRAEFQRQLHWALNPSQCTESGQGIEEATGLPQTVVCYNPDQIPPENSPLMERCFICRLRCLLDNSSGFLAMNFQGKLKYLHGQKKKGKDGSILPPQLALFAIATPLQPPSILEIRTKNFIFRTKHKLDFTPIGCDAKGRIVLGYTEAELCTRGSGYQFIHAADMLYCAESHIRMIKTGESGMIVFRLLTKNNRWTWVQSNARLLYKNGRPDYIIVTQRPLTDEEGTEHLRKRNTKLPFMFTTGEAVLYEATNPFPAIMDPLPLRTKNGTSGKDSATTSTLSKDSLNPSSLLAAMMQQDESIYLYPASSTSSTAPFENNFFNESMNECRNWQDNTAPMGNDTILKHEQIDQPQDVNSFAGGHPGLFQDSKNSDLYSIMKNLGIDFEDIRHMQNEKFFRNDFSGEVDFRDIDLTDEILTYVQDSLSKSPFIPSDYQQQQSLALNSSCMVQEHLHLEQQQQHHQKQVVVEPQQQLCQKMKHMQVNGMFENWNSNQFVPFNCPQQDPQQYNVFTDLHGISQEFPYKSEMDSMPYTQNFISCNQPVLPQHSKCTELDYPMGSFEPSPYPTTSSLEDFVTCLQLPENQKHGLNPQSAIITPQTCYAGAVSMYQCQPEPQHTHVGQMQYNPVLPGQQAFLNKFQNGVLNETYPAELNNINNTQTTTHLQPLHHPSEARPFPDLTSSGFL

| Structure (SMILES) | Potency [1] | Potency [2] | Potency [3] | Potency [4] | Potency [5] | Potency [6] | outcome [7] | Potency [8] | outcome [9] | Potency [10] | outcome [11] | Potency [12] | Potency [13] | outcome [14] | outcome [15] | outcome [16] | Potency [17] | Potency [18] | outcome [19] | Potency [20] |
| --- | --- | --- | --- | --- | --- | --- | --- | --- | --- | --- | --- | --- | --- | --- | --- | --- | --- | --- | --- | --- |
| COc1ccc(C(=O)c2ccccc2)c(O)c1 | inactive | inactive | inactive | inactive | inactive | inactive | inactive | inactive | inactive | inactive | inactive | inactive | inactive | inactive | inactive |  |  |  |  |  |
| NC(=O)c1ccc([N+](=O)[O-])cc1Cl | inactive | inactive | inactive | inactive | inactive | inactive | inactive | inactive | inactive | inactive | inactive | inactive | inactive |  | inactive | inactive | inactive |  |  |  |
| C[C@]12CC[C@@H]3c4ccc(O)cc4CC[C@H]3[C@@H]1CCC2=O | inactive | inactive |  |  | inactive |  | inactive | inactive |  | inactive |  | inactive | inactive |  | inactive |  |  | inactive | inactive |  |
| CC1=C(/C=C/C(C)=C/C=C/C(C)=C/C(=O)O)C(C)(C)CCC1 | inactive | inactive | 535 nM (active) |  | inactive |  |  | inactive |  | inactive | inactive |  | inactive |  | inactive | inactive | inactive | inactive |  | inactive |
| O=C(O)CN(CC(=O)O)CC(=O)O | inactive | inactive | inactive | inactive | inactive | 55.3 µM (active) and inactive | inactive | inactive | inactive | inactive | inactive | inactive | inactive | inactive | inactive | inactive | inactive | inactive | inactive |  |
| O=c1cc[nH]c(=O)[nH]1 |  | inactive |  |  | inactive | inactive | inactive | inactive | inactive | inactive | inactive |  | inactive |  | inactive | inactive | inactive |  | inactive |  |
| COc1ccc(O)cc1 | inactive | inactive |  |  | inactive |  | inactive | inactive | inactive | inactive | inactive |  | inactive |  | inactive | inactive | inactive | inactive |  | inactive |
| CC(=O)/C=C/C1=C(C)CCCC1(C)C | inactive | inactive | inactive |  | inactive | inactive | inactive | inactive |  | inactive |  | inactive | inactive |  | inactive | inactive | inactive |  | inactive | inactive |
| C/C=C/c1ccc(O)c(OC)c1 | inactive | inactive | inactive |  | inactive |  | inactive | inactive | inactive | inactive |  |  | inactive |  | inactive |  |  | inactive | inactive | inactive |
| NC(=O)OCC(COC(N)=O)c1ccccc1 | inactive | inactive |  |  | inactive |  | inactive | inactive | inactive | inactive | inactive |  | inactive |  | inactive |  |  | inactive |  | inactive |
| NC(=O)NO | inactive | inactive |  |  | inactive | inactive | inactive | inactive | inactive | inactive | inactive |  | inactive |  | inactive | inactive | inactive | inactive |  | inactive |
| CC1=NN(c2ccccc2)C(=O)C1 | inactive | inactive | inactive |  | inactive | inactive | inactive | inactive | inactive | inactive | inactive | inactive | inactive |  | inactive |  |  |  |  |  |
